Rows were chosen to be rich in hits. Some 5.3% of all compounds tested hit in one or more screens of this group.
Tau ThT inhib – inhibitors of human tau fibril formation, thioflavin T binding | P10636 | recombinant tau K18 P301L, heparin-induced fibrillization, ThT fluorescence | Potency, µM (highest dose often 57.4 µM), hits mostly inhibitors | 2.1% of 270,000 active | AID 1460; further: nearly all actives have a fitted effect of over 55% in size
Target sequence (P10636 561-689 P618L limits assumed): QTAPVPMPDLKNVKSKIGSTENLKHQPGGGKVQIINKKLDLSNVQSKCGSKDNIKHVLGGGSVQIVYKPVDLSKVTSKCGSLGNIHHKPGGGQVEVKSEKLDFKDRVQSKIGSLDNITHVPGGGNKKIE
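ThT emission at 510 nm, taken 1 hr after adding 30 uM dye, quantifies aggregates formed when 20 uM heparin acts on human tau K18 P301L for 6 hr at 37 C.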
Tau fibril FP – tau fibrillization inhibition (FP); P10636; K18 P301L tau heparin fibrillization, Alexa594 FP, 6 h; Potency, µM (titrated, usually from 57.7 µM), actives largely listed as inhibitors; 0.39% of 280,000 active; AID 1468; further: nearly all actives have a fitted effect of over 55% in size
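Compound effects on tau fibrillization are measured by Alexa 594 fluorescence polarization (ex 555, em 632 nm). K18 P301L tau is used at 15 uM with 0.24 uM labeled tracer, and 20 uM heparin induces aggregation over 6 hr at 37 C.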
JMJD2E inh – blocks human JMJD2E demethylase activity. B2RXH2. JMJD2E catalytic domain, FDH-coupled NADH fluorescence (FDH is formaldehyde dehydrogenase). Potency, µM (doses to about 57.1 µM), hits mostly inhibitors. 1.6% of 230,000 active. AID 2147; active means well fitted inhibition curve with a large enough effect, not every such curve was filed as active; inconclusive means small, poorly fitted or top-dose-only effect, or another doubt; inactive means no such curve, though single readings can be large or run the other way; further: nearly all actives have a fitted effect of over 50% in size
Target sequence (B2RXH2 1-337 limits assumed): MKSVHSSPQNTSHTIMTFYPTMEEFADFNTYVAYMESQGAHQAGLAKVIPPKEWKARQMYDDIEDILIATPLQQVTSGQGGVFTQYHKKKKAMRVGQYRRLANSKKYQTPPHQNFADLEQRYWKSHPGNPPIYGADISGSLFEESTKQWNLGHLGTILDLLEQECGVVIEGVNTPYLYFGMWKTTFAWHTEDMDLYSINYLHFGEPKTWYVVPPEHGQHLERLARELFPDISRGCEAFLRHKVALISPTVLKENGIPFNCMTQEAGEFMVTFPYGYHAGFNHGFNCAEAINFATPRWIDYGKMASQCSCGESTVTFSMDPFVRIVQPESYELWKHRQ
Tau fluor counter – counter-screen for tau fibril formation inhibitors. tau K18 P301L (four-repeat tau fragment) Alexa594 fluorescence, heparin fibrillization. Potency, µM (highest dose often 57.7 µM). 0.93% of 280,000 active; further: nearly all actives have a fitted effect of over 55% in size
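Human K18 P301L tau (15 uM unlabeled plus 0.24 uM Alexa 594-labeled, final) in 100 mM sodium acetate pH 7 was mixed with compound and 20 uM heparin and incubated 6 hr at 37 C.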
Coupling enz – counter-screen for Giardia aldolase inhibitors: coupling enzyme system; coupling enzyme system counterscreen, AmpLite Red fluorescence; activity change, negative = inhibition, % at 58.2 µM, hits read low; 0.67% of 290,000 active; AID 2472; in the data active means activity change below about -30%
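Final compound at 57.5 uM, incubated 10 min at RT with coupling enzyme reagent (glyceraldehyde-3-phosphate), then 20 min with substrate and AmpLite Red detection. Fluorescence read at 525/598 nm; tests interference with the coupling assay, not aldolase inhibition.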
Sfp PPTase inh – inhibitors of Bacillus subtilis Sfp phosphopantetheinyl transferase; Q9F4F7; Biochemical Sfp PPTase activity, qHTS; Potency, µM, actives largely listed as inhibitors; 3.5% of 310,000 active; AID 1490;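 further: the enzyme is Sfp with the accession as filed and its product quenches rhodamine fluorescence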
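Fluorescence-quenching assay: 15 nM Sfp-PPTase preincubated 15 min at room temperature with compound, then 5 uM rhodamine-CoA and 12.5 uM BHQ-2-labelled YbbR peptide added. Fluorescence (ex 525/em 598 nm) read at start and after 30 min; difference gives rate.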
Hits are given with their value; n = inactive; u = inconclusive; x = no result given; [ ] = remark or other dose. Unless noted, the call rests on the fitted dose curve; in most records, active means well fitted curve in the direction sought with a large enough effect; inconclusive means small, poorly fitted or top-dose-only effect, or another doubt; inactive means no such curve, though single readings can be large; an effect the other way counts as inactive or inconclusive.

SMILES | Tau ThT inhib | Tau fibril FP | JMJD2E inh | Tau fluor counter | Coupling enz | Sfp PPTase inh
O=c1c2c([N+](=O)[O-])cc([N+](=O)[O-])cc2sn1-c1ccc(Br)cc1 | 14.1µM | 22.4µM | 3.55µM | u | n | 8.91µM
CC(=O)c1cccc(Nc2nc(-c3cccnc3)cs2)c1 | x | x | x | x | n | n
COc1ccc(-c2nc(-c3ccccc3)oc2NC(C)C)cc1 | n | n | n | n | n | n
Cc1ccc2[nH]cc(C(c3ccccc3)c3ccc(C)s3)c2c1 (centres undefined) | n | n | x | 10µM[quencher] | x | x
COc1ccc(Nc2nc(N)c(C(=O)c3ccc(OC)cc3)s2)cc1 | x | x | x | x | n | n
CCC(C)NC(=O)c1ccc2c(c1)N=C(C)c1cc(C)ccc1S2 (centres undefined) | n | n | x | n | x | x
COC(=O)CCC(=O)OC1(C)C(=O)C2=CN(CCCOC(C)C)C(c3ccc(OC)cc3)=CC2=C(Br)C1=O (centres undefined) | 16µM | u | 4.5µM | n | -41 | n
CC(=O)Nc1ccc(Nc2ccc3cc(S(=O)(=O)N4CCCCC4)ccc3n2)cc1 | u | n | x | 14µM[quencher] | x | x
Cc1cccc(C2=NN(c3ccc(Br)cc3)[C@@H](C(=O)N3CCOC3=O)[C@@H]2c2ccc(F)cc2)c1 | n | n | n | u | n | n
Nc1cc2nc3ccccc3oc-2cc1=O | 7.1µM | 11µM | 13µM | u | n | 22µM
O=Cc1cn(CC(O)CN2CCCCC2)c2ccccc12 (centres undefined) | n | n | n | n | n | n
COc1ccc(-n2sc3c(c2=S)-c2cc(OC)ccc2NC3(C)C)cc1 | u | u | n | 7.9µM[quencher] | n | u
CCC1CCC2(CC1)NNC(=S)NN2 | n | n | u | n | n | 56.2µM
N#CC1=C(N)NC(SCC(=O)O)=C(C#N)C12CCCC2 | u | n | u | n | n | 56µM
COc1ccc(NC(=O)C2CCCN(S(=O)(=O)c3ccc(F)cc3)C2)cc1 (centres undefined) | n | n | x | n | x | x
O=C1C=CC(=O)N1c1ccc(Sc2ccc([N+](=O)[O-])cc2)cc1 | u | n | n | u | n | 8.9µM
CC(=O)N1CC(O)CC1C(=O)O (centres undefined) | x | x | x | x | x | n
CCOC(=O)c1sc(=S)n(C)c1NC(=O)c1ccc(F)cc1 | u | u | n | n | n | 25µM
CCCC(=O)Nc1ccc(-c2csc(N/N=C\c3ccncc3)n2)cc1 | x | u | u | 16µM[quencher] | n | 25µM
O=C(N/N=C\c1cc(Br)c(Br)o1)c1cncc(Br)c1 | u | n | n | n | n | n
O=C(Nc1ncc([N+](=O)[O-])s1)c1cccc([N+](=O)[O-])c1 | 17.8µM | n | n | n | -41.0 | n
NC(=O)C1(N2CCCCC2)CCN(C(=O)Nc2ccc(Cl)c(Cl)c2)CC1 | n | n | x | n | x | x
O=C(Nc1nc2ccc(Cl)cc2s1)c1ccc(N2CCCCC2)c([N+](=O)[O-])c1 | 1.3µM | n | n | n | n | n
Cc1nnc(C)n1/N=C/c1cc(Br)cc(Br)c1O | 11µM | n | n | n | n | n
CCCSC1=NC2(CCN(C(=O)NC3CCCCC3)CC2)N=C1c1ccc(Cl)cc1 | n | n | x | n | x | x
SMILES | Tau ThT inhib | Tau fibril FP | JMJD2E inh | Tau fluor counter | Coupling enz | Sfp PPTase inh
Cc1cc(-c2csc(NC(=O)c3ccc(S(=O)(=O)N(C)C)cc3)n2)c(C)n1-c1ccccc1 | u | n | 28.2µM | u | n | n
O=c1cc(-c2ccccc2)oc2cc(OCc3ccccc3)cc(O)c12 | n | n | n | u | n | n
CCc1cccc(C)c1Nc1c(-c2cccc(O)c2)nc2sccn12 | u | n | x | 17.8µM[quencher] | x | x
COc1cc(/C=C/C(=O)C2C(=O)C=C(C)OC2=O)cc(OC)c1O (centres undefined) | u | n | u | n | n | n
Cc1cc2c(nc1C)CCCCN2C[C@H](C)O/N=C\[C@@H](C)[C@H](OCc1ccccc1)C(C)C | n[11.5 µM] | n[11.6 µM] | x | n[11.6 µM] | n | n
COc1ncc2nc(-c3cccs3)c(=O)n(-c3ccccc3)c2n1 | x | x | x | x | n | n
O=C(NCC1CCCO1)c1c[nH]c2ccc(S(=O)(=O)Nc3cccc(C(F)(F)F)c3)cc2c1=O (centres undefined) | n | u | x | u | x | x
O=C(CSc1nncn2c1cc1sccc12)Nc1ccc(Br)cc1F | n | n | x | n | x | x
COc1ccc(CC(=O)Nc2ccc3nc(Nc4cccc(Cl)c4)cc(C)c3c2)cc1 | u | u | x | 4.47µM[quencher] | x | x
COc1ccc(S(=O)(=O)NCCCC(=O)Nc2ccc(Sc3ccc(N)cc3)cc2)cc1 | x | x | x | x | n | n
O=c1c2sc3ccccc3c2[nH]c(=S)n1CCN1CCOCC1 | u | n | u | n | n | 45µM
O=C(Nc1ccc(Cl)cc1)C1CCN(S(=O)(=O)c2ccc(Br)s2)CC1 | n | u | x | u | x | x

Screening results deposited in PubChem by National Center for Advancing Translational Sciences (NCATS).
